Data from PubChem BioAssay.
Active and inactive are the calls of the source. Unless noted, how the calls were made is not given here.

Legend:
[1] = HepG2 liver cancer cell viability effects, profiling panel, resazurin fluorescence, 24 h, PK04 Diversity Set (AID 1172); conditions: higher = more signal; further: test concentration not given here
[2] = basal S. cerevisiae growth modulation, no modifier, primary screen, OD600, strain BY4716, 24 h, basal condition (AID 1173); conditions: OD600, 24 h, higher = more signal, called active from +8 up or from −8 down
[3] = MM1S myeloma cell viability, profiling panel, resazurin fluorescence, basal, 24 h, PK04 Diversity Set (AID 1174); conditions: higher = more signal, called active from +8 up or from −8 down;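 further: MM1S multiple myeloma cell line; test concentration not given here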
[4] = molecular target: Dihydroorotate dehydrogenase (quinone), mitochondrial (Plasmodium falciparum (isolate 3D7)) (UniProt Q08210); assay: PfDHODH enzyme inhibitors, primary screen, biochemical, C-terminal His tag, absorbance 600 nm (AID 1175); conditions: DCIP absorbance 600 nm, higher = more signal, called active from +8 up or from −8 down;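 further: recombinant parasite enzyme with a five histidine tag at its C terminus; test concentration not given here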
[5] = P. aeruginosa biofilm formation inhibitors, primary screen, strain PAO1, LB-PBS medium, absorbance 600 nm (AID 1176); further: test concentration not given here; conditions: P. aeruginosa PAO1 growth/biofilm, A600, 12 h; higher = more signal
[6] = S. cerevisiae RM11-1a growth modifiers, primary screen, strain RM11-1a, OD600, basal, 24 h (AID 1177); conditions: OD600, 24 h, higher = more signal, called active from +8 up or from −8 down;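 further: cultures grown under basal conditions with no added stressor; test concentration not given here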
[7] = E. coli acrAB mutant growth effects, primary screen, E. coli filamentation inducers, strain DRC39, OD650, 24 h (AID 1178); conditions: higher = more signal, called active from +8 up or from −8 down;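 further: growth measured as culture turbidity by optical density at 650 nm; test concentration not given here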
[8] = E. coli acrAB mutant growth effects, primary screen, E. coli filamentation inducers, strain DRC39, OD650, 48 h (AID 1179);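 further: screen aims at cell division blockers that make cells filament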; conditions: E. coli DRC39 delta-acrAB growth, higher = more signal, called active from +8 up or from −8 down
[9] = RPMI8226 myeloma cell viability, profiling panel, resazurin fluorescence, basal, 24 h, PK04 Diversity Set (AID 1180); conditions: higher = more signal;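 further: RPMI8826 multiple myeloma cell line at 5000 cells per well; test concentration not given here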
[10] = molecular target: E3 ubiquitin-protein ligase XIAP (Homo sapiens) (UniProt P98170); assay: XIAP binders, primary screen, biophysical, small-molecule microarray, fluorescence 635 nm (AID 1181); conditions: small-molecule microarray binding, higher = more signal;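 further: score merges 667 nm emission and signal to noise over triplicate slides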
E3 ubiquitin-protein ligase XIAP (Homo sapiens), sequence (P98170 whole entry, looked up): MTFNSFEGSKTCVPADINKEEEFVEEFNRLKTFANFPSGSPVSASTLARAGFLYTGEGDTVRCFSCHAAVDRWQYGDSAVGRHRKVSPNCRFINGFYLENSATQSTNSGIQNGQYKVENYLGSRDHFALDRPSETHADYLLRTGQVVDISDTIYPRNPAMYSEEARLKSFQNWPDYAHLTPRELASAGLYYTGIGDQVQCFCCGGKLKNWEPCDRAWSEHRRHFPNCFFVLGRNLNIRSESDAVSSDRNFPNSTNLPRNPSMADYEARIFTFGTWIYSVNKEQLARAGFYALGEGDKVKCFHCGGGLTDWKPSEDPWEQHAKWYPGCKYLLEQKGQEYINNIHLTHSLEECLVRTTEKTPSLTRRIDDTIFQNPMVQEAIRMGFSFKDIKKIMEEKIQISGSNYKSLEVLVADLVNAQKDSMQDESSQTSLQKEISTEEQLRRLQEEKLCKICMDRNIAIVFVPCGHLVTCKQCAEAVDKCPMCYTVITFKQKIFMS

Dihydroorotate dehydrogenase (quinone), mitochondrial (Plasmodium falciparum (isolate 3D7)), sequence (Q08210 whole entry, looked up): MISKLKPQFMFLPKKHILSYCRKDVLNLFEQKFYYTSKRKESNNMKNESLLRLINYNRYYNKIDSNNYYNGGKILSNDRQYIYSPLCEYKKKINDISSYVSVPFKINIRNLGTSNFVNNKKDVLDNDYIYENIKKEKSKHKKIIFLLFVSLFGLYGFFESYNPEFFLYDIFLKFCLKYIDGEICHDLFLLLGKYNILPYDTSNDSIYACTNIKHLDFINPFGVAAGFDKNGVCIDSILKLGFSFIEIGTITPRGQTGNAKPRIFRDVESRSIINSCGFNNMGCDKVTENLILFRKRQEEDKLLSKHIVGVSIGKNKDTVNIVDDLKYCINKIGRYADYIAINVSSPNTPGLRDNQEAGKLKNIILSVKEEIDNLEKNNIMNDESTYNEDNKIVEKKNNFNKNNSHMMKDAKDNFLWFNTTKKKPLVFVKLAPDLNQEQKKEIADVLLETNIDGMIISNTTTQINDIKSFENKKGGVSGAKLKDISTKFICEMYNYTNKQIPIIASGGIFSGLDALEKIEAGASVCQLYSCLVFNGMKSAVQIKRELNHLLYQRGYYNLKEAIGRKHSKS

Row | Compound | z-score [1] | z-score [2] | z-score [3] | composite z-score [4] | z-score [5] | z-score [6] | z-score [7] | z-score [8] | z-score [9] | composite z-score [10]
1 | COc1cc2c(cc1O)C(c1ccc(CN3CCCC3)cc1)N(C)CC2 (stereo not given) | -0.392 | 0.447 (inactive) | -1.36 (inactive) | -0.65 (inactive) | -0.255 (inactive) | 0.697 (inactive) | 0.0615 (inactive) | 0.382 (inactive) | -0.891 | 0.415
2 | C#C[C@@H](CC)O[Si](C#CCCCC#N)(C(C)C)C(C)C | -0.276 | -17.4 (active) | -0.651 (inactive) | -1.06 (inactive) | 0.113 (inactive) | -2.5 (inactive) | 0.0725 (inactive) | 0.173 (inactive) | -0.221 | -0.142
3 | CC(C)C[C@@H]1NC(=O)[C@@H]2C[C@H](C(=O)NCCCCCC[N+](C)(C)C)[C@H](c3cccc(OCCO)c3)N2C1=O | -0.482 | 0.62 (inactive) | -0.384 (inactive) | -0.317 (inactive) | 0.683 (inactive) | -0.0613 (inactive) | -0.466 (inactive) | -1.15 (inactive) | -0.899 | -0.227
4 | CC1CC/C=C\[C@H]2OC34C=CCN(C(C)(C)C)C(=O)[C@H]3N(C(CO)C(C)C)C(=O)[C@@H]4C2C(=O)O1 (stereo not given in full) | -0.49 | -0.154 (inactive) | -0.34 (inactive) | -6.62 (inactive) | 0.0251 (inactive) | -0.472 (inactive) | 0.361 (inactive) | 0.338 (inactive) | -0.375 | 0.0357
5 | C=C(CCCC)C(=O)CC[C@@H](OC(=O)c1cccnc1)c1ccc(OCCO)cc1 | -0.211 | -2.75 (inactive) | -1.43 (inactive) | -2.9 (inactive) | 0.543 (inactive) | -0.208 (inactive) | -0.566 (inactive) | -0.547 (inactive) | -2.52 | 0.0542
6 | COC(=O)[C@@]1(Cc2ccc(F)cc2)[C@H]2c3cc(C(=O)N4CCCC4)n(CC4CC4)c3C[C@H]2CN1C(=O)c1ccccc1 | -1.57 | -0.443 (inactive) | -1.65 (inactive) | -0.559 (inactive) | 0.495 (inactive) | 0.056 (inactive) | -0.688 (inactive) | -0.64 (inactive) | -2.11 | 0.705
7 | COCCOC(=O)N1C(=O)[C@@]2(c3cc(C#CCCO)ccc31)[C@H](C(=O)N1CCCCCCC1)[C@H]1C(=O)O[C@H](c3ccccc3)[C@H](c3ccccc3)N1[C@@H]2c1ccccc1OCCO | -0.0873 | 0.348 (inactive) | 0.413 (inactive) | -0.0989 (inactive) | 0.898 (inactive) | 0.881 (inactive) | -0.759 (inactive) | -0.359 (inactive) | 0.3 | 0.113
8 | CN(C)C(=O)[C@@]1(Cc2ccccc2N=[N+]=[N-])N=C(c2ccc(OCCCO)cc2)O[C@H]1c1ccccc1 | 0.329 | -1.23 (inactive) | -3.18 (inactive) | 0.346 (inactive) | 0.274 (inactive) | 0.751 (inactive) | -0.105 (inactive) | -1.1 (inactive) | -3.04 | 0.102
9 | Cc1ccccc1C(O)C1C=CC2C(=O)N(c3ccccc3)C(=O)C2N1Nc1ccc([N+](=O)[O-])cc1 (stereo not given) | -0.368 | -0.14 (inactive) | -0.327 (inactive) | 0.718 (inactive) | 1.29 (inactive) | -0.0035 (inactive) | -0.328 (inactive) | -0.316 (inactive) | -0.0045 | 0.167
10 | COC(=O)C(CC#Cc1ccc2c(c1)[C@]1(C(=O)N2)[C@H](c2ccc(OCCO)cc2)N2[C@H](c3ccccc3)[C@H](c3ccccc3)OC(=O)[C@H]2[C@@H]1C(=O)N1CCN(c2ncccn2)CC1)C(=O)OC | -0.175 | 1.96 (inactive) | -0.382 (inactive) | -6.39 (inactive) | 3.09 (inactive) | 1.79 (inactive) | 0.452 (inactive) | 0.152 (inactive) | -2.63 | 0.0651
11 | CCOC(=O)C1=CC[C@@H](c2ccccc2)N(S(=O)(=O)c2ccc(C)cc2)[C@H]1C=Cc1ccccc1 | 1.25 | 1.58 (inactive) | -0.0664 (inactive) | -0.382 (inactive) | 0.987 (inactive) | 0.65 (inactive) | -0.923 (inactive) | -0.706 (inactive) | -1.42 | -0.103
12 | COc1ccc([Si](C)(C)[C@@H]2[C@@H](CC(=O)N3Cc4ccccc4C[C@H]3CO)O[C@]3(C(=O)N(Cc4ccc(N5CCC5=O)cc4)c4ccccc43)[C@H]2C)cc1 | 0.353 | 0.457 (inactive) | -0.736 (inactive) | -3 (inactive) | 1.45 (inactive) | 2.01 (inactive) | 0.7 (inactive) | 0.613 (inactive) | -0.536 | 0.177
13 | C=CC1c2cc(O)c(OC)cc2CCN1Cc1ccc([N+](=O)[O-])o1 (stereo not given) | -0.362 | 0.193 (inactive) | 0.336 (inactive) | 0.294 (inactive) | -1.03 (inactive) | 1.11 (inactive) | 0.148 (inactive) | -0.217 (inactive) | 0.685 | 0.188
14 | CCCNC(=O)[C@@]1(C)c2ccccc2C(=O)N(Cc2ccccc2)[C@H]1c1ccc(CO)cc1 | -0.0367 | -0.312 (inactive) | 0.435 (inactive) | -0.0373 (inactive) | -0.0065 (inactive) | -0.637 (inactive) | 0.503 (inactive) | -0.105 (inactive) | 1.67 | -0.0701
15 | CC(C)C(=C=CC[C@@H](O)c1cccc(OCCO)c1)C[C@@H](O)COCc1ccccc1 | 0.564 | -1.91 (inactive) | 0.301 (inactive) | -3.34 (inactive) | 0.424 (inactive) | -2.4 (inactive) | 0.789 (inactive) | 0.633 (inactive) | 0.47 | -0.119
16 | CCOC(=O)C1=CCC(c2ccco2)N(S(=O)(=O)c2ccc(C)cc2)C1 (stereo not given) | 1.18 | -4.03 (inactive) | 0.123 (inactive) | -2.2 (inactive) | -0.253 (inactive) | -0.749 (inactive) | 0.234 (inactive) | 1.34 (inactive) | 0.769 | 0.424
17 | CC(CO)N1C(=O)[C@@H]2[C@H]3C(=O)OCC=C[C@H]3OC23C=CCN(c2ccc(Cl)cc2)C(=O)[C@@H]13 (stereo not given in full) | 0.909 | -0.414 (inactive) | 0.675 (inactive) | -0.647 (inactive) | -0.897 (inactive) | 0.0289 (inactive) | 0.864 (inactive) | 0.734 (inactive) | 0.282 | -0.394
18 | COc1ccc([Si](C)(C)[C@H]2[C@H](CCO)O[C@@]3(C(=O)N(Cc4ccccc4)c4ccc(N5C(=O)c6ccccc6Oc6ccccc65)cc43)[C@@H]2C)cc1 | -1.6 | 1.09 (inactive) | -4.24 (inactive) | 0.906 (inactive) | 2.38 (inactive) | 3.48 (inactive) | 0.0105 (inactive) | -0.615 (inactive) | -3.34 | -0.172
19 | CCCCC(=C=CC[C@H](O)c1ccc(OCCO)cc1)C[C@H](O)COCc1ccccc1 | -0.0002 | -1.36 (inactive) | 0.0233 (inactive) | -0.624 (inactive) | 0.0964 (inactive) | 0.556 (inactive) | 1.05 (inactive) | 0.529 (inactive) | 0.676 | 0.0122
20 | COc1cccc(/C=C(\C#N)C(=O)Nc2c(C)n(C)n(-c3ccccc3)c2=O)c1 | 0.665 | -1.81 (inactive) | -1.82 (inactive) | -1.14 (inactive) | 0.792 (inactive) | -0.6 (inactive) | 0.575 (inactive) | 1.15 (inactive) | 0.191 | 0.0775
21 | CO[C@H]1O[C@H](CO)[C@@H](OC(=O)Nc2ccc(C#N)cc2)[C@@H]2OC(=O)[C@H](Cc3cccc(Br)c3)C/C=C/C[C@@H](Cc3cccc(Br)c3)C(=O)O[C@@H]12 | -1.39 | -0.253 (inactive) | -3.14 (inactive) | -0.631 (inactive) | 1.23 (inactive) | 0.99 (inactive) | 0.295 (inactive) | 0.432 (inactive) | -2.37 | -0.355
